DAT uptake mod: modulates human dopamine transporter uptake under cocaine | 110,000 compounds, 1.3% hits | LLC-PK1 hDAT cells, [14C]-dopamine uptake with cocaine IC80; actives deviate in either direction | B-score at 10 µM | AID 449768 | Q01959;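 active = Z score or B-score, a plate-position-corrected score, falls beyond the plate's 99.7% confidence bounds, in either direction; inactive = both scores lie inside the 99.7% bounds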;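 also: scored against the spread of the other compound wells on the same plate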
D1 allo mod: allosterically modulates the human D1 dopamine receptor; B-score at 10 µM; AID 641; P21728; HEK293 D1, CRE-luciferase, dopamine EC30 potentiation; actives deviate in either direction; 58,000 compounds, 5.9% hits;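 active = luminescence count or its row- and column-corrected plate score outside the 99.7% band of the plate's sample wells, on either side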
M1 antagonist: M1 muscarinic receptor (rat) antagonism | B-score at 10 µM | CHO-M1 cells, Fluo-4 calcium, ACh EC80 antagonist mode; hits give low values | P08482 | 64,000 compounds, 3.4% hits | AID 628;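 active = calcium fluorescence response, raw or row-and-column corrected B-score, differing from the plate sample mean either way at a set confidence level, mostly lower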
FXIa mix inh: factor XIa (human) inhibition, mixture screen; P03951; purified FXIa, fluorogenic substrate, pooled mixtures; inhibition, % at 5 µM; 62,000 compounds, 0.19% hits;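 also: each value is inhibition by a whole ten-compound pool holding the compound; 0% = enzyme with no mixture and 100% = wells lacking enzyme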
Target sequence (P03951 19-387 limits assumed): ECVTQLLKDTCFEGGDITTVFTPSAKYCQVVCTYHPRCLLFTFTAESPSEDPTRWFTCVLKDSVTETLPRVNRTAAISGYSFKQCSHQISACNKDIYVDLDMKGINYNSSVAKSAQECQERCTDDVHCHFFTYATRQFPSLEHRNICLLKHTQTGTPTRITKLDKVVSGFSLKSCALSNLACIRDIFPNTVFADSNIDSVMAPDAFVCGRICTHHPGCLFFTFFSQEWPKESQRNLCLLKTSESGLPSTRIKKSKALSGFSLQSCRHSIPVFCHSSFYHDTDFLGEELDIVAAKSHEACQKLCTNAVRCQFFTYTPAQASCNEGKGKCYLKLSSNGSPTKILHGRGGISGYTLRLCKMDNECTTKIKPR
Target sequence (P03951 388-625 limits assumed): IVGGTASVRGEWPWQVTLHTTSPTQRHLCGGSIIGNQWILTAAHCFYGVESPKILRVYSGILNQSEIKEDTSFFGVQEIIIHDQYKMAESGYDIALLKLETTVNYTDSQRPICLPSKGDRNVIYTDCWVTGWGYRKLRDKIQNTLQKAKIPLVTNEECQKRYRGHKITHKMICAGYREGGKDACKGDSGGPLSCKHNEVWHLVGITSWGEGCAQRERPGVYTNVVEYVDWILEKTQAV
FXIIa inh mix: blocks human factor XIIa in pooled compound mixtures | P00748 | purified FXIIa, fluorogenic substrate | inhibition, % at 5 µM | 62,000 compounds, 0.2% hits | AID 684;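 also: 0% = enzyme without compound and 100% = no enzyme blank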
M1 agonist: M1 muscarinic receptor agonism. CHO-M1 cells, Fluo-4 calcium fluorescence, agonist mode; hits give high values. B-score at 10 µM. 64,000 compounds, 3% hits;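 active = fluorescence rise, raw or as B-score row- and column-corrected plate score, outside the 99.7% band of its plate's samples, either direction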
D1 mod confirm: confirmation of human D1 dopamine receptor allosteric modulators; luminescence at 10 µM; HEK293 D1 CRE-luciferase, dopamine EC30 potentiation; hits give high values; shares compounds with D1 allo mod; 2,200 compounds, 88% hits;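 active = luminescence in either of two replicates above the same-plate mean plus 3 SD of the low-dose dopamine control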
D1 no dopamine: activates D1 CRE-luciferase signal without dopamine present. shares compounds with D1 allo mod. HEK293 D1 CRE-luciferase, luminescence, no dopamine; hits give high values. luminescence at 10 µM. 1,900 compounds, 0.8% hits; in the data active = luminescence above about 3900
Isoprot counter: counter-screen for D1 modulators: isoproterenol response in HEK293 cells. calls only at 10 µM. HEK293 D1 CRE-luciferase, isoproterenol EC30 counter-screen. AID 647. 2,200 compounds, 63% hits. shares compounds with D1 allo mod;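 active = luminescence in either replicate above plate mean of wells with a partly effective reference agonist dose plus 3 SD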;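 also: isoproterenol raises cAMP through native beta-adrenoceptor Gs so signal bypasses D1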
The depositor's hits bear a star; i = inactive; / = no result shown; + = active, no number. This is a sample that favours compounds with a hit; in the whole collection about 7.4% have one here. Rule as the data show it, unless noted: active = inhibition above about 20% (passing the limit was not always enough); inactive = the rest.

SMILES	DAT uptake mod	D1 allo mod	M1 antagonist	FXIa mix inh	FXIIa inh mix	M1 agonist	D1 mod confirm	D1 no dopamine	Isoprot counter
O=C(COc1ccc(-c2ccccc2)cc1)N1CCN(C(=O)c2cccnc2)CC1	0.36	-1.9	-0.21	-1	4	-0.55	/	/	/
COc1ncnc2c1N[C@@](C)(O)c1c(F)c(F)c(F)c(F)c1S2	-0.54	5.7*	0.25	4	12	1.7	8300*	1556	i
O=C(CSc1ccc2nnc(-c3ccccn3)n2n1)NCC1CCCO1 (configuration not stated)	0.62	-0.27	0.27	7	8	-0.78	/	/	/
C/C(N)=C(/C#N)C(=O)CSc1nnc(SCc2ccc(Cl)cc2)s1	-0.06	6.7*	0.0096	7	-2	-0.76	6760*	1560	i
Cc1ccc(NC(=O)c2sc(Cl)nc2-c2ccccc2)cc1C	0.68	/	/	/	/	/	/	/	/
CC(/C=N/Nc1nnc(C)c(=O)[nH]1)=C\c1ccccc1	0.15	/	/	/	/	/	/	/	/
O=C(Nc1ccc(Cl)cc1C(=O)Nc1ccncc1)c1ccco1	-0.35	8.7*	-0.28	5	-12	-0.32	11616*	/	+
CCN=C1SC(CC(=O)NC(N)=O)C(=O)N1CC (configuration not stated)	-1.4	4.3*	0.0021	11	-16	0.28	20476*	1496	+
COc1ccc(C(c2sc3ncnn3c2O)N2CCN(c3ccccc3F)CC2)cc1OC (configuration not stated)	1.6	4.8*	0.65	1	-7	-0.38	14444*	1744	+
O=C(OCn1nnc2ccccc2c1=O)c1ccc(S(=O)(=O)N2CCOCC2)cc1	0.076	0.065	-0.095	1	8	-0.27	/	/	/
O=C(Nc1ccccc1F)C1CCCN(S(=O)(=O)c2cccc3cccnc23)C1 (configuration not stated)	-0.34	-0.93	0.64	2	-3	0.44	/	/	/
O=C(Nc1ccc2c(c1)OCCO2)C1CCCN1S(=O)(=O)c1ccc(Cl)cc1 (configuration not stated)	-0.29	0.0062	0.24	-5	3	0.67	/	/	/
O=C(CSc1nnnn1-c1ccccc1)N1CCc2ccccc2C1	-0.64	5.4*	-0.84	-9	-19	0.22	5840*	/	i
O=S(=O)(NCc1cc(-c2ccccc2)no1)c1ccc(Cl)cc1	-0.75	/	/	/	/	/	/	/	/
O=C(OC1CCOC1=O)c1cc(-c2ccc(Cl)cc2)nc2ccccc12 (configuration not stated)	0.029	/	/	/	/	/	/	/	/
COc1ccc(N(C(=O)c2ccco2)C(C(=O)NC2CCCC2)c2ccc(N(C)C)cc2)cc1 (configuration not stated)	1.2	/	-0.003	7	16	0.27	/	/	/
O=C(c1cccc(F)c1)N1CCCC(C(=O)N2CCCC2)C1 (configuration not stated)	-0.052	-0.046	0.59	2	-5	0.36	/	/	/
COC(=O)C1CCN(S(=O)(=O)c2c(C)n(C)c(=O)n(C)c2=O)CC1	-1	1.4*	0.98	4	7	1.5	7080	1560	i
CCC(=O)Nc1nonc1-c1nc2ccccc2n1Cc1cccc2ccccc12	-0.072	/	/	/	/	/	/	/	/
COc1ccc2[nH]c(=O)c(CN(C(C)=O)c3cccc(C)c3)cc2c1	-0.02	1.4	0.98	/	/	0.8	/	/	/
CC1=C(C(=O)OCc2ccccc2)C(c2cccs2)NC(=O)N1CCCC(=O)O (configuration not stated)	-0.34	/	/	/	/	/	/	/	/
CSc1ncccc1C(=O)OCn1nnc2ccccc2c1=O	-0.0082	3.3*	0.6	-10	8	-0.37	9044*	1656	+
O=C(NCc1ccc(F)cc1)C1CCN(S(=O)(=O)N2CCCCC2)CC1	0.39	0.39	-0.28	1	2	-1.3	/	/	/
C/C=C/CSc1nc2c(c(=O)[nH]c(=O)n2C)n1Cc1ccc(C)cc1	1	20*	0.17	5	-1	0.0012	16484*	1496	+
COc1cc2c(cc1OC)-c1cc(OCc3cccnc3)nc(=O)n1CC2	0.65	19*	-2.4	-36	9	0.15	25704*	2128	+
SMILES	DAT uptake mod	D1 allo mod	M1 antagonist	FXIa mix inh	FXIIa inh mix	M1 agonist	D1 mod confirm	D1 no dopamine	Isoprot counter
COc1ccc(CN2C(=O)c3cccnc3C2Nc2cc(Cl)c(OC)cc2OC)cc1 (configuration not stated)	1.1	6.5*	-1.7	9	0	-0.88	10420*	/	+
COc1ccc(S(=O)(=O)N(CC(=O)N2CCOCC2)Cc2ccccc2)cc1	0.15	/	/	/	/	/	/	/	/
CCN(CC)CCOc1ccc2nc(N(C)C)sc2c1	-0.18	/	/	/	/	/	/	/	/
O=C(Nc1cc(Cl)ccc1N1CCOCC1)c1cnccn1	-0.94	3.1*	0.31	6	-3	0.16	7880*	1408	i
CCOC(=O)c1cccc(NC(=O)CCc2nc(-c3ccccc3F)no2)c1	-1.9	3*	0.26	-6	4	-0.77	7612	2088	i
CCOC(=O)C1=C(C)OC(N)=C(C#N)C1c1cc(OC)c2c(c1)OCO2 (configuration not stated)	0.51	2.8	-0.59	0	3	-0.56	/	/	/
COc1ccc(CCCc2nnc(SCC(=O)Nc3nc(C)cs3)n2C)cc1C	0.61	-0.6	0.51	3	10	0.21	/	/	/
Clc1ccc2nc(CN3CCCc4ccccc43)cn2c1	1.5	1.3	-0.56	4	7	0.021	/	/	/
COc1ccc(-c2nc(CSCC(=O)N3CCc4ccccc4C3)c(C)o2)cc1OC	1.9*	7.8*	-0.043	3	3	-0.14	7660	1528	+
C=C(C)c1cccc(C(C)(C)NC(=O)N2CCCC(C)C2)c1 (configuration not stated)	0.29	/	/	/	/	/	/	/	/
CCOc1cc(-c2c(C)c(CC)nc(N)c2C#N)ccc1O	0.61	1.9*	0.61	-7	5	-0.054	10600*	1960	+
CCNc1nc(NCC)n2c(SCc3nc4ccccc4c(=O)[nH]3)nnc2n1	-0.56	27*	0.28	-28	7	-0.31	21452*	1628	+
CC(=O)c1ccc(NC2OC(CO)C(O)C(O)C2O)cc1 (configuration not stated)	-0.37	0.15	-0.12	6	3	0.21	/	/	/
CC(C)Cc1c(O)nc(SCCN2CCOCC2)[nH]c1=O	-1.3	-0.04	0.0032	3	2	-0.35	/	/	/
CC(C)CCSc1nc(N)c(C#N)cc1C#N	-0.53	7.7*	-1.7	12	7	-0.4	14056*	1652	+
Cc1ccc(CC2S/C(=C(/C#N)C(=O)NCc3ccco3)N(c3ccccc3)C2=O)cc1 (configuration not stated)	2.2	-1.9	0.13	4	-1	0.58	/	/	/
COC(=O)c1ccccc1COn1c(=O)c(C)[n+]([O-])c2ccccc21	-1.8	0.022	-0.16	9	5	-0.43	/	/	/
CC(=O)N1CCc2cc(Br)cc(S(=O)(=O)NCCCN3CCCC(C)C3)c21 (configuration not stated)	-0.42	0.021	-0.43	-2	11	0.32	/	/	/
COc1ccc2c(c1)Cc1sc(NC(=O)c3ccco3)nc1-2	1.9	/	/	/	/	/	/	/	/
